One test concerns PAK4. The note with it: compound concentrations:3nM, 10nM, 30nM, 100nM, 300nM, 1000nM, 3000nM, 30000nM,R2:0.99818475591728295,slope:0.99089042450123299,EC50 Standard Error, by the legend:Standard error of the EC50 estimation as provided by the drc package.
In a further test the test system is PDPK1;PDPK2P. The settings on record: compound concentrations:3nM, 10nM, 30nM, 100nM, 300nM, 1000nM, 3000nM, 30000nM,R2:0.91971580292243504,slope:1.29280126727837,EC50 Standard Error, by the legend:Standard error of the EC50 estimation as provided by the drc package.
Another test concerns PHKG2. The settings on record: compound concentrations:3nM, 10nM, 30nM, 100nM, 300nM, 1000nM, 3000nM, 30000nM,R2:0.987331752692992,slope:1.79353666450797,EC50 Standard Error, by the legend:Standard error of the EC50 estimation as provided by the drc package.
The subject of the next test is PLK4. The note with it: compound concentrations:3nM, 10nM, 30nM, 100nM, 300nM, 1000nM, 3000nM, 30000nM,R2:0.98129496676024397,slope:1.0145275307596699,EC50 Standard Error, by the legend:Standard error of the EC50 estimation as provided by the drc package.
A further test has as its system PRKD2. The settings on record: compound concentrations:3nM, 10nM, 30nM, 100nM, 300nM, 1000nM, 3000nM, 30000nM,R2:0.99348954984815097,slope:2.8520769192550901,EC50 Standard Error, by the legend:Standard error of the EC50 estimation as provided by the drc package.
The next test relates to PRKD3. The settings on record: compound concentrations:3nM, 10nM, 30nM, 100nM, 300nM, 1000nM, 3000nM, 30000nM,R2:0.98624890214185301,slope:1.3007514421669799,EC50 Standard Error, by the legend:Standard error of the EC50 estimation as provided by the drc package.
In another test the target is Q6ZSR9 (human, UniProt Q6ZSR9). The note with it: compound concentrations:3nM, 10nM, 30nM, 100nM, 300nM, 1000nM, 3000nM, 30000nM,R2:0.98031780619019204,slope:1.5136598557560801,EC50 Standard Error, by the legend:Standard error of the EC50 estimation as provided by the drc package.
Q6ZSR9, sequence (Q6ZSR9 whole entry, looked up): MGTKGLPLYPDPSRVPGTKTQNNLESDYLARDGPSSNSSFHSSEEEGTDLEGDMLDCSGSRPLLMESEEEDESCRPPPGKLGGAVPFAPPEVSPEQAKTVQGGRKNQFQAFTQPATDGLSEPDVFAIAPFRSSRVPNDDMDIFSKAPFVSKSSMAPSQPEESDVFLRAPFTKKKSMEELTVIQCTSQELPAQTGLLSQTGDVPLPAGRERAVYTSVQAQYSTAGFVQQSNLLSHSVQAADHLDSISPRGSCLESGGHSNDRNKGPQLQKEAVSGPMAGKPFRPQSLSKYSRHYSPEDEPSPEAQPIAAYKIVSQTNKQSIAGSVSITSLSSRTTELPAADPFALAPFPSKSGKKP
The next test deals with RET. The note with it: compound concentrations:3nM, 10nM, 30nM, 100nM, 300nM, 1000nM, 3000nM, 30000nM,R2:0.99332600963227702,slope:0.91132357301438205,EC50 Standard Error, by the legend:Standard error of the EC50 estimation as provided by the drc package.
In another test the test system is SIK2. The settings on record: compound concentrations:3nM, 10nM, 30nM, 100nM, 300nM, 1000nM, 3000nM, 30000nM,R2:0.98900734002019797,slope:1.1146515084845601,EC50 Standard Error, by the legend:Standard error of the EC50 estimation as provided by the drc package.
The subject of another test is SLK. The note with it: compound concentrations:3nM, 10nM, 30nM, 100nM, 300nM, 1000nM, 3000nM, 30000nM,R2:0.98664495046468503,slope:1.29889224696913,EC50 Standard Error, by the legend:Standard error of the EC50 estimation as provided by the drc package.
The next test concerns STK10. The settings on record: compound concentrations:3nM, 10nM, 30nM, 100nM, 300nM, 1000nM, 3000nM, 30000nM,R2:0.96114701391993196,slope:1.3567914051898999,EC50 Standard Error, by the legend:Standard error of the EC50 estimation as provided by the drc package.
In another test the test system is STK11. The note with it: compound concentrations:3nM, 10nM, 30nM, 100nM, 300nM, 1000nM, 3000nM, 30000nM,R2:0.98533886968205897,slope:6.0517648666997097,EC50 Standard Error, by the legend:Standard error of the EC50 estimation as provided by the drc package.
The subject of another test is STK26. The settings on record: compound concentrations:3nM, 10nM, 30nM, 100nM, 300nM, 1000nM, 3000nM, 30000nM,R2:0.89438319987914305,slope:6.7801376871061398,EC50 Standard Error, by the legend:Standard error of the EC50 estimation as provided by the drc package.
The subject of the next test is STK3. The settings on record: compound concentrations:3nM, 10nM, 30nM, 100nM, 300nM, 1000nM, 3000nM, 30000nM,R2:0.98274097972393204,slope:1.3616846231778099,EC50 Standard Error, by the legend:Standard error of the EC50 estimation as provided by the drc package.
The subject of another test is STK4. The note with it: compound concentrations:3nM, 10nM, 30nM, 100nM, 300nM, 1000nM, 3000nM, 30000nM,R2:0.95767016983562303,slope:1.48085900140722,EC50 Standard Error, by the legend:Standard error of the EC50 estimation as provided by the drc package.
The subject of the next test is TGFBR2. The note with it: compound concentrations:3nM, 10nM, 30nM, 100nM, 300nM, 1000nM, 3000nM, 30000nM,R2:0.91957544903751998,slope:0.85257672285703501,EC50 Standard Error, by the legend:Standard error of the EC50 estimation as provided by the drc package.
The subject of the next test is CIT. On the set-up: species or system human, MV4-11 + K-562 + COLO205 + SK-N-BE2 + OVCAR-8. The settings on record: compound concentrations:0.3nM, 1nM, 3nM, 10nM, 30nM, 100nM, 300nM, 1000nM,R2:0.97918771846363795,slope:1.88206182244377,EC50 Standard Error, by the legend:Standard error of the EC50 estimation as provided by the drc package.
Another test relates to MOB1A. On the set-up: species or system human, MV4-11 + K-562 + COLO205 + SK-N-BE2 + OVCAR-8. The note with it: compound concentrations:0.3nM, 1nM, 3nM, 10nM, 30nM, 100nM, 300nM, 1000nM,R2:0.920591021551731,slope:1.01230388230399,EC50 Standard Error, by the legend:Standard error of the EC50 estimation as provided by the drc package.
Another test relates to PKN2. On the set-up: species or system human, MV4-11 + K-562 + COLO205 + SK-N-BE2 + OVCAR-8. The note with it: compound concentrations:0.3nM, 1nM, 3nM, 10nM, 30nM, 100nM, 300nM, 1000nM,R2:0.99284498309618197,slope:1.0925759067996901,EC50 Standard Error, by the legend:Standard error of the EC50 estimation as provided by the drc package.
For the next test, the system named is PRKACA. On the set-up: species or system human, MV4-11 + K-562 + COLO205 + SK-N-BE2 + OVCAR-8. The settings on record: compound concentrations:0.3nM, 1nM, 3nM, 10nM, 30nM, 100nM, 300nM, 1000nM,R2:0.96854382612038603,slope:0.55494475064464099,EC50 Standard Error, by the legend:Standard error of the EC50 estimation as provided by the drc package.

Drawing on paper PMC11062922 (Nature Chemical Biology, 2023), this text covers EC50 and Kd for two molecules.

A word on the EC50: it is the concentration needed to bring the measured effect to its halfway point.

With TAK659, the EC50 in the test with PAK4 was 336 nM; in the test on PDPK1;PDPK2P it was 639 nM; in the test with PHKG2, 201 nM; in the test with PLK4, 148 nM; in the test with PRKD2, 1010 nM; with PRKD3 it was 1410 nM. Besides, the EC50 in the test with Q6ZSR9 is 566 nM; in the test on RET, 22.7 nM; in the test with SIK2 it was 260 nM; in the test on SLK, 516 nM; in the test on STK10, 725 nM; with STK11, 1150 nM. The EC50 was 363 nM in the test with STK26, 742 nM in the test on STK3, 628 nM with STK4 and 3720 nM in the test with TGFBR2. Besides, the Kd was 276 nM in the test on PAK4 (read-out: apparent Kd); 639 nM in the test with PDPK1;PDPK2P (read-out: apparent Kd); 201 nM in the test with PHKG2 (read-out: apparent Kd); 77.2 nM in the test with PLK4 (read-out: apparent Kd); 895 nM with PRKD2 (read-out: apparent Kd); 1180 nM with PRKD3 (read-out: apparent Kd). The Kd in the test with Q6ZSR9 (read-out: apparent Kd) is 493 nM; in the test on RET (read-out: apparent Kd) it was 12.1 nM; in the test on SIK2 (read-out: apparent Kd) it was 140 nM; in the test with SLK (read-out: apparent Kd), 516 nM; in the test with STK10 (read-out: apparent Kd), 725 nM; with STK11 (read-out: apparent Kd) it was 1150 nM. In addition, the Kd in the test on STK26 (read-out: apparent Kd) was 275 nM; in the test with STK3 (read-out: apparent Kd), 683 nM; in the test with STK4 (read-out: apparent Kd), 567 nM; in the test with TGFBR2 (read-out: apparent Kd) it was 2960 nM.
On to `CCn1c(-c2nonc2N)nc2c(C#CC(C)(C)O)nc(OCCN)cc21.CCn1c(-c2nonc2N)nc2c(C#CC(C)(C)O)nc(OCCN)cc21.Cl.Cl` [GSK902056A], for which the EC50 with CIT is 279 nM; in the test with MOB1A, 223 nM; in the test on PKN2, 401 nM; with PRKACA, 230 nM. Besides, the Kd in the test on CIT (read-out: apparent Kd) was 279 nM; in the test on MOB1A (read-out: apparent Kd), 223 nM; in the test on PKN2 (read-out: apparent Kd), 401 nM; with PRKACA (read-out: apparent Kd) it was 212 nM.
